HCV inh = inhibitors of hepatitis C virus infection; Huh7.5.1 HCVcc-Cre infection, luciferase reporter, 44 h; Potency, µM (top dose mostly 41.8 µM), without a hit: at the top dose activity change, negative = inhibition, usual class: inhibitors; actives 3.4% (n = 340,000); also: potency is read from the fitted curve at half-maximal effect; % is scaled to controls: 0 for no effect and ±100 for the full control effect
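Whole-lifecycle infectious HCVcc-Cre system; cells 1,000/well, compound then virus (~0.5 moi) added 4 h after plating, 44 h culture. Luciferase read 15 sec following 15 min substrate incubation, room temp.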
Pf growth 48h = inhibits P. falciparum growth in the first generation, 48 h | Potency, µM (doses to about 28.7 µM), for inactives: top-dose activity change, negative = inhibition, most hits filed as inhibitors | P. falciparum luciferase growth in erythrocytes, 48 h | actives 5.9% (n = 310,000); also: potency is read from the fitted curve at half-maximal effect; % is scaled to controls: 0 for no effect and ±100 for the full control effect
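Growth was read as firefly luciferase luminescence after a 48 h, 37 C, 5% CO2 exposure of compounds to reporter-bearing P. falciparum cultures (0.1% parasitemia, 2% hematocrit final) in Albumax-supplemented RPMI 1640.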
Shiga inhibitor = blocks Shiga toxin action in Vero cells; Vero cells, Shiga toxin protein synthesis inhibition reporter; actives 9.2% (n = 290,000); inhibition, % at 38.7 µM; in the data active = inhibition mostly above about 28%, no sharp cut-off; inactive = mostly below about 43%; also: 0% is about no effect
AMA1 RON2 block = AMA1-RON2 (P. falciparum) interaction inhibition. AlphaScreen AMA1-biotinylated RON2 peptide binding. actives 0.2% (n = 360,000). Potency, µM (highest dose often 58.2 µM), for the others: at the top dose activity change, negative = inhibition, hits mostly inhibitors;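 also: potency is read from the fitted curve at half-maximal effect; 0% = vehicle wells and -100% = peptide control; nearly all actives have a fitted effect of over 45% in size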
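AMA1 (3D7) with his tag at 25 nM final met compounds first, then biotinylated RON2 peptide at 25 nM; detection used donor plus acceptor beads, 10 µg/mL apiece, read by AlphaScreen after 30 min at room temperature.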
CHX counter = counter-screen hit for Shiga toxin inhibitors, cycloheximide; cell reporter, cycloheximide protein synthesis inhibition counterscreen; max response, %; actives 12% (n = 300,000); in the data active = max response mostly above about 13%, no sharp cut-off; inactive = mostly below about 14%; also: read at 38.3 µM for the half of the compounds with a filed dose; 0% is about no effect
Pf growth 96h = P. falciparum growth inhibition at 96 hour, primary screen for plastid delayed-death inhibitors. P. falciparum luciferase reporter growth, 96 h. Potency, µM (series often up to 28.7 µM), for the others: top-dose activity change, negative = inhibition, hits mostly inhibitors. actives 6.9% (n = 320,000). AID 504834; also: potency is read from the fitted curve at half-maximal effect; % is scaled to controls: 0 for no effect and ±100 for the full control effect
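Plates of compound plus infected erythrocytes (2% hematocrit, 0.05% parasitemia final) incubate 96 hours, 37 C, 5% CO2. Detection reagent added; reduced luminescence from the parasites' luciferase reporter flags inhibition.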
Active calls of the source: *; i = inactive; ? = inconclusive; / = no result given; [ ] = dose if it differs, or a comment. Hits are enriched below; roughly 21% of the tested compounds scored in any of these assays. Unless noted, calls follow the shape of the dose curve; as a rule, active = well fitted curve in the direction sought with a large enough effect; inconclusive = small, poorly fitted or top-dose-only effect, or another doubt; inactive = no such curve, though single readings can be large; an effect the other way counts as inactive or inconclusive.

SMILES	HCV inh	Pf growth 48h	Shiga inhibitor	AMA1 RON2 block	CHX counter	Pf growth 96h
O=C(COC(=O)c1ccc(=O)[nH]c1)Nc1cccc(S(=O)(=O)N2CCOCC2)c1	10%	?	-1	42%	7	7%
CNc1nnc(SCC(=O)c2c(N)n(C3CC3)c(=O)[nH]c2=O)s1	8%	1%	/	-5%	/	0%
Cc1cccc(S(=O)(=O)N(C)C[C@@H]2OCc3cnnn3CCCC(=O)N([C@@H](C)CO)C[C@@H]2C)c1	/	/	/	-2%	/	/
CCOc1ccc2c(c1)nc(SCC(=O)c1cccs1)n2C	-23%	23%	81*	38%	50*	?
O=C(Nc1ccc2c(c1)OCCO2)N1CCN(c2ccc(F)cc2)CC1	?	-8%	35*	-10%	38*	6%
N[C@@H](Cc1ccccc1)C(=O)N1CCC(C(=O)N[C@@H](Cc2c[nH]c3ccccc23)C(=O)O)CC1	20%	7%	3	4%	-3	45%
C[C@H](NC(=O)c1ncn(Cc2ccccc2)c1C(=O)N[C@@H](C)c1ccccc1)c1ccccc1	?	?	/	-12%	/	8.3µM*
COc1ccc2nc(C)cc(NCc3cccc(C(F)(F)F)c3)c2c1	10µM*	0.93µM*	-12	-11%	-4	?
CCOC(=O)c1c(C)n(CC(O)CN(C)C)c2cc(Br)c(OC)cc12 (centres undefined)	?	?	-24	-5%	-1	?
Cc1ccc2nc(-c3cccc(Br)c3)cc(C(=O)NC3CC3)c2c1	1%	4.7µM*	-13	6%	1	?
CN(CC(=O)N1CCN(c2ccccc2)CC1)C1CCCc2ccccc21 (centres undefined)	15%	-16%	11	-14%	-1	-8%
CN(C(=O)Cn1cc(C(F)(F)F)cc(Cl)c1=O)C1CCS(=O)(=O)C1 (centres undefined)	23%	7%	/	-1%	/	28%
Cc1nc(/C(N)=N/OC(=O)c2cccc(Cl)c2)c(C(F)(F)F)o1	-21%	1%	37	0%	11*	13%
O=C1/C(=C\c2cccs2)N=C(c2cccs2)N1Nc1ccccc1	?	4%	52	-21%	14	/
N#CC1=C2C=Cc3ccccc3N2CCCC1=O	-2%	85%	45*	-10%	33*	4%[5.75 µM]
CC(/C=C/c1ccco1)=N\NC(=O)c1cc(Cl)ccc1O	11%	-18%	91*	37%	27*	3%
CCO[C@@H]1OC(C(=O)Nc2ccccc2)=C[C@H](c2csc3ccccc23)[C@H]1CCCO	-23%	7.4µM*	20	4%	-2	?
CN(C)S(=O)(=O)c1cccc(C(=O)OCC(=O)Nc2sccc2C#N)c1	8%	24%	75*	89%	56*	/
O=C(COC(=O)c1cc(S(=O)(=O)N2CCCCC2)ccc1N1CCOCC1)c1ccc(F)cc1	?	?	/	-4%	/	-8%
CCC1=Nc2cc(C(=O)N3CCC4(CC3)OCCO4)ccc2Sc2ccc(C)cc21	-1%	10µM*	-2	-4%	4	-26%
S=C(c1ccc(-c2cccc(Cl)c2)o1)N1CCCCC1	?	i	55*	?	49*	485%
COC(=O)Cc1ccc2sc(-c3ccccc3)nc2c1	?	32%	73*	9%	62*	5%
O=C(NCC(c1cccnc1)N1CCOCC1)Oc1ccccc1 (centres undefined)	16%	99%	75*	7%	24*	-6%
CC(CCc1ccc(O)cc1)NC1c2ccccc2-c2ccccc21 (centres undefined)	11%	15µM*	/	-5%	4	?
CCN(CC)C(=O)C1CCCN(c2ccc([N+](=O)[O-])cc2/C=N/NC(=O)c2cccc([N+](=O)[O-])c2)C1 (centres undefined)	?	?	-3	44%	-2	10µM*
SMILES	HCV inh	Pf growth 48h	Shiga inhibitor	AMA1 RON2 block	CHX counter	Pf growth 96h
O=c1c(Cl)c(N2CCC3(CC2)OCCO3)cnn1C12CC3CC(CC(C3)C1)C2	8%	?	4	3%	-4	?
Nc1nc(SCc2ccc(F)cc2)ns1	6%	-4%	69*	-6%	40*	3%
O=C1C2CC=CCC2C(=O)N1c1ccc(NCCc2ccc(O)cc2)c([N+](=O)[O-])c1 (centres undefined)	13µM*	4%	63*	?	33*	?
CCCCCc1c(C)nc(N2CCc3ccccc32)[nH]c1=O	10%	9.3µM*	8	8%	-2	-17%
CC1CCN(C(=O)c2cc(-c3ccc(Cl)c(Cl)c3)on2)CC1	7%	7%	20	-12%	1	?
COCCNC(=O)C1Cc2c(-c3cccc(NC(C)=O)c3)ccnc2O1 (centres undefined)	/	/	/	-4%	/	/
COc1ccc2[nH]c(C(=O)NCc3ccccc3)c(C)c2c1	-28%	27%	23	?	15	19%
